Measured values: ChEMBL document CHEMBL1157539, “Thousands of chemical starting points for antimalarial lead identification” (Nature, 2010)

These compounds were tested on Plasmodium falciparum (assay: GSK_TCMDC: Inhibition of Plasmodium falciparum Dd2 in whole red blood cells, using parasite LDH activity as an index of growth. Test compounds present at 2uM).
Assay type: functional
With `Cc1cc(OCC2CCN(c3ccc(C(=O)NC4CC4)cn3)CC2)ccc1F` the Inhibition was 95%. With `CCN(CC)CC(O)c1cc(-c2ccc(C)cc2)nc2c(C)cc(C)cc12.Cl` (stereo not given) the Inhibition was 99%. With `Fc1ccc(Nc2ccnc3cc(-c4ccc(CN5CCOCC5)o4)ccc23)c(Cl)c1` the Inhibition was 100%. In the case of `O=CO.O=S1(=O)NCc2ccc(Nc3nccc(Nc4ccc5c(cnn5Cc5ccccc5)c4)n3)cc21`, the Inhibition is reported as 33%. Work on `N#Cc1c(N2CCCCCC2)nc(N)c2c(N)nc3c(c12)CC(=O)N3c1ccc(F)cc1` yielded an Inhibition of 91%. `O=C(Nc1cccnc1)c1cn(-c2ccccc2)nc1-c1cccs1` was tested, and the Inhibition was 61%. With `CN1CCc2cc(NS(=O)(=O)c3ccc(-c4ccc(Cl)cc4)cc3)c(OCCCN3CCCCC3)cc2CC1.Cl` the Inhibition was 100%. `N#Cc1ccc(N[C@@H](CC2CCCCC2)C(=O)Nc2ccc(-c3ccccc3)cc2)c2ccccc12.O=C(O)C(F)(F)F` showed an Inhibition of 99%. For `COc1cccc(N(CCCN2C(=O)c3cccc4cccc(c34)C2=O)C(=O)c2ccccc2C)c1`, the Inhibition was 70%. For `COc1ccc2nccc([C@@H](O)CN3CCC(NC(=O)Cc4cc5ccccc5s4)CC3)c2c1`, the Inhibition was 42%. `COCCNC(=O)c1ccc(OC2CCN(Cc3ccc(F)c(F)c3)CC2)c(Cl)c1` showed an Inhibition of 73%. Compound `COc1ccc(CN2CCC(CNC(C)c3cccc4ccccc34)CC2)cc1.O=C(O)C(F)(F)F` (stereo not given) has an Inhibition of 26%. Compound `O=C(Nc1ccc(C(=O)N2CCN(CCN3CCN(c4cccc(C(F)(F)F)c4)CC3)CC2)cc1)c1ccc(OC(F)(F)F)cc1` has an Inhibition of 25%. `O=C(C=Cc1ccc(Cl)c(Cl)c1)NCCCCCN1CCCC(CCCNC(=O)/C=C/c2ccccc2)C1` (stereo not given) was tested, and the Inhibition was 12%. For `CC(C)C[C@@H](NC(=O)NC1CCC(CCN2C3CCC2CC(OC(=O)C(CO)c2ccccc2)C3)CC1)C(O)(c1ccccc1)c1ccccc1` (stereo not given in full), the Inhibition was 71%. `Nc1nc(Nc2cccc(Cl)c2)ncc1C(=O)NCc1ccncc1` showed an Inhibition of 29%. In the case of `Cc1c(C)c2c(c(C)c1O)CC[C@@](C)(C(=O)N1CCC(CCN3CCC(c4c[nH]c5ccccc45)CC3)CC1)O2`, the Inhibition is reported as 91%. `O=C(NC1CCN(c2ccnc3cc(Cl)ccc23)C1)c1ccc(C(F)(F)F)cc1.O=C(O)C(F)(F)F` (stereo not given) gave an Inhibition of 57%. `COc1ccc2nccc(N3CCCN(CCNCc4ccc5c(n4)NC(=O)CS5)CC3)c2n1.Cl` showed an Inhibition of 10%. In the case of `CS(=O)(=O)CCOCc1ccc(-c2ccc3ncnc(Nc4ccc(OCc5cccc(F)c5)c(Cl)c4)c3c2)o1`, the Inhibition is reported as 43%. For `CN1CCN(c2nsc3ccc(-c4ccc(NC(=O)Nc5ccccc5)cc4)cc23)CC1.O=C(O)C(F)(F)F`, the Inhibition was 98%. `Cc1cnn(-c2cccc(C(=O)NC3CCC(CCN4CCc5ccc(C#N)cc5CC4)CC3)c2)c1.Cl` (stereo not given) showed an Inhibition of 48%. For `O=C(NC1CCN(CCC[C@]2(c3ccc(Cl)c(Cl)c3)CCCN(C(=O)c3ccccc3)C2)CC1)c1ccc(F)cc1`, the Inhibition was 68%. `CCN(CC)CC(O)c1cc(-c2ccc(OC)cc2)nc2cc(Cl)ccc12.Cl` (stereo not given) was tested, and the Inhibition was 98%. Compound `CC(C)C[C@H](NC(=O)c1cc(-c2ccc(C(C)(C)C)cc2)no1)C(=O)O.CC(C)C[C@H](NC(=O)c1conc1-c1ccc(C(C)(C)C)cc1)C(=O)O` has an Inhibition of 6%. `CC(C)[C@H](NC(=O)NC1CCC(CCN2C3CCC2CC(OC(=O)C(CO)c2ccccc2)C3)CC1)C(O)(c1ccccc1)c1ccccc1` (stereo not given in full) showed an Inhibition of 4%. With `O=C1C(c2ccccc2)=C(Nc2ccc([N+](=O)[O-])cc2)c2ccccc21` the Inhibition was 73%. `CCNc1cc(C(=O)N[C@@H](Cc2ccccc2)[C@H](O)CNC2CCC(C(C)(C)C)CC2)cc(N2CCCC2=O)c1` (stereo not given in full) showed an Inhibition of 98%. With `Cc1cc(N(C)CCN(C)C)nc(Nc2ccc(Cl)cc2)n1` the Inhibition was 14%. Work on `CCc1cn2c3c(cc(C(=O)N[C@@H](Cc4ccccc4)[C@H](O)CNCc4ccc(C)cc4)cc13)N(C)S(=O)(=O)CC2.O=CO` yielded an Inhibition of 98%. In the case of `Cc1cccn2c(=O)c3cc(C(=O)NCCN4CCOCC4)c(=N)n(CCc4ccccc4)c3nc12`, the Inhibition is reported as 85%. Work on `Cc1cccc(CCNC(=O)c2cc(Br)cc(N3CCN(c4ccncc4)CC3)c2)c1.O=C(O)C(F)(F)F` yielded an Inhibition of 53%. With `COCn1ncc2cc(-c3cccc(NC(=O)c4csc(NC(C)=O)n4)c3)ccc21` the Inhibition was 68%. Compound `COc1ccc(Cn2c(Nc3cccc(C(F)(F)F)c3)nc3cc(C(=O)NCCCN(C)C)ccc32)cc1Cl` has an Inhibition of 3%. `O=C(/C=C/c1ccc(Cl)c(Cl)c1)NCCCCCCN1CCN(C(=O)Nc2ccc(Cl)c(C(F)(F)F)c2)CC1` gave an Inhibition of 43%. `CS(=O)(=O)CCNCc1cccc(-c2cc3c(Nc4ccc5c(cnn5Cc5ccccc5)c4)ncnc3s2)c1.O=C(O)C(F)(F)F` gave an Inhibition of 100%. With `CN(Cc1ccc(C#N)cc1)C1CCN(c2cc(NC(=O)c3cccc(F)c3)ccn2)CC1.O=C(O)C(F)(F)F` the Inhibition was 0%. `Cc1ccc2[nH]c(-c3ccc(C=CC(=O)NC4CCN(Cc5ccccc5)CC4)cc3)nc2c1` was tested, and the Inhibition was 92%. `CC(=O)N(Cc1ccc(CC(C)NCCc2cccc(Cl)c2)cc1)Cc1ccc(CC(C)NCCc2cccc(Cl)c2)cc1` (stereo not given) was tested, and the Inhibition was 94%. `Cn1c(NC2CCN(CC3CCN(C(=O)/C=C/c4ccc(Cl)c(Cl)c4)CC3)CC2)nc2ccccc21` gave an Inhibition of 100%.
